# Assay results taken from PubChem BioAssay (NCATS).
# Several values for one entry are separate records, joined by “and”; a condition that tells them apart may be missing. Equal values may be shown once. Unmarked numbers belong to inactive results. Results filed as inconclusive are left out. A structure can be active in one record and inactive in another. Activity calls are given as the source filed them. Unless noted, the call rests on the fitted dose curve; in most records, active means well fitted curve in the direction sought with a large enough effect; inconclusive means small, poorly fitted or top-dose-only effect, or another doubt; inactive means no such curve, though single readings can be large; an effect the other way counts as inactive or inconclusive.
# Assays:
# [1] = target: Peroxisome proliferator-activated receptor alpha (Homo sapiens) (UniProt Q07869); test: qHTS assay for small molecule agonists of the peroxisome proliferator-activated receptor alpha (PPARalpha) signaling pathway (AID 651778); details: PathHunter PPARalpha complementation, chemiluminescence, 6 h; max response: hits give high values; further: potency means the concentration at half of the fitted maximal effect; on max response: % of control where 0% means no effect
# Sequence of Peroxisome proliferator-activated receptor alpha (Homo sapiens) (Q07869 whole entry, looked up, the tested form may be a part): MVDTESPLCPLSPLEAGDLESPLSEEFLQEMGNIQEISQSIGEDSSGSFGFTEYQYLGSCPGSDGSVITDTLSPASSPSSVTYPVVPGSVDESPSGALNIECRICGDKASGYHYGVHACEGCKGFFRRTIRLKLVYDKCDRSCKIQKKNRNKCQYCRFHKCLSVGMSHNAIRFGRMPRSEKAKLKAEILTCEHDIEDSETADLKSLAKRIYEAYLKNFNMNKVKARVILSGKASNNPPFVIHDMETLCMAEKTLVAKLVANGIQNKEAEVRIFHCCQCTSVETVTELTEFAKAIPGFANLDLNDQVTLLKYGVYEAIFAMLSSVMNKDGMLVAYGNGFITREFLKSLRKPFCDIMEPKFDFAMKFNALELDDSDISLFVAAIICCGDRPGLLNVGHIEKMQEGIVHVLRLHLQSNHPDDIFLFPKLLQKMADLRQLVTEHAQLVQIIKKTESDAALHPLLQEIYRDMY
# How it was run: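 Enzyme-fragment complementation assay in which ligand-bound PPARalpha translocates and forms an active enzyme that generates chemiluminescence. Cells were plated overnight, exposed to compound for 6 hr at 37 C, and then given detection reagent for 60 min at room temperature.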
# [2] = qHTS assay for small molecule agonists of the antioxidant response element (ARE) signaling pathway measured by Nrf2-dependant transcriptional activity (AID 720636; active means well fitted curve in the direction sought with a large enough effect in the repeat runs; an effect the other way counts as inactive or inconclusive;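 further: HepG2 cells with an ARE-driven luciferase reporter; % of control where 0% means no effect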)
# How it was run: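 ONE-Glo luminescence, read 30 min after reagent addition at room temperature, reflected ARE reporter activity in HepG2 cells that had been incubated with compound for 16 hr at 37 C in 1% dialyzed FBS.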
# [3] = qHTS assay for small molecule agonists of the antioxidant response element (ARE) signaling pathway measured by Nrf2-dependant transcriptional activity - cell viability counter screen (AID 720653; active means well fitted curve in the direction sought with a large enough effect in the repeat runs; an effect the other way counts as inactive or inconclusive; further: potency means the concentration at half of the fitted maximal effect; on max response: on the % scale 0 is the no-effect control and ±100 the full control effect); details: ARE-bla HepG2 viability, CellTiter-Glo ATP luminescence, 16 h; max response: hits give low values
# How it was run: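 ARE-bla HepG2 cells treated with compounds for 16 h at 37C; this counter screen measures viability as intracellular ATP by CellTiter-Glo luminescence after 30 min at room temperature.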
# [4] = qHTS assay for environmental chemicals that activate the Aryl hydrocarbon Receptor (AhR) signaling pathway (AID 651777); details: 1A2-DRE human hepatoma cells, luciferase, 24 h; activation: hits give high values; further: nearly all actives have a fitted effect of over 15% in size; further: potency means the concentration at half of the fitted maximal effect; on activation: % of control where 0% means no effect
# How it was run: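 Following a 24 hr incubation with test chemicals at 37 C and 5% CO2, 1A2-DRE human hepatoma cells received One-Glo reagent; after 30 min at room temperature, luciferase output reflected CYP1A2 induction via AhR.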
# [5] = target: Tyrosine-protein kinase Yes (Homo sapiens) (UniProt P07947); test: qHTS for small molecule inhibitors of Yes1 kinase: Primary Screen (AID 686947); further: nearly all actives have a fitted effect of over 60% in size; further: potency means the concentration at half of the fitted maximal effect
# Sequence of Tyrosine-protein kinase Yes (Homo sapiens) (P07947 whole entry, looked up): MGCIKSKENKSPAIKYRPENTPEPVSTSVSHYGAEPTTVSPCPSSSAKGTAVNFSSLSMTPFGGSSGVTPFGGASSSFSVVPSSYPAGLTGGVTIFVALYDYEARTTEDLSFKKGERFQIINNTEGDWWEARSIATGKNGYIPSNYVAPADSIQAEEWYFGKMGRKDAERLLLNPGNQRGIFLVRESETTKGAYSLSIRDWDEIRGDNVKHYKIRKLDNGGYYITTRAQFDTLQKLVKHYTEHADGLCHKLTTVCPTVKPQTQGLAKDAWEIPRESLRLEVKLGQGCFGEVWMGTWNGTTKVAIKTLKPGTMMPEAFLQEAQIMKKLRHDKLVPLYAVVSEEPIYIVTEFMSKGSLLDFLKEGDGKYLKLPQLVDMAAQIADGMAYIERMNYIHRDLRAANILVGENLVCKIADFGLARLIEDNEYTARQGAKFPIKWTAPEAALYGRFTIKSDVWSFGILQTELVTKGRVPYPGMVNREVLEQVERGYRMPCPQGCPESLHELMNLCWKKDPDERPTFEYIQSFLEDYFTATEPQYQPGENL
# How it was run: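 ADP-Glo luminescence reports ADP formed by 4 nM Yes1 phosphorylating poly(E4Y) (0.3 mg/mL) with 0.1 mM ATP for 60 min at room temperature, following 20 min compound preincubation; normalised between DMSO wells with and without enzyme.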
# [6] = qHTS for compounds that reverse cellular toxicity of Amyloid beta (A-beta) peptide in yeast: LOPAC Validation Assay (AID 720559);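 further: plate controls were DMSO for no effect and equimolar ferric chloride plus clioquinol rescue for full effect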
# How it was run: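 OD600 growth readout after 48 hr at 30 C; A-beta-toxic yeast plus pinned compounds in medium. Normalization: DMSO = negative, equimolar FeCl3 + clioquinol = positive.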
# [7] = qHTS for Activators of Parkin Expression: LOPAC Validation Assay (NLuc Reporter) (AID 720572)
# How it was run: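 NLuc signal, read 10 min after reagent and following a prior FLuc read, is normalized to DMSO (0) and positive controls (100%). Cells: neuronal Parkin-promoter coincidence reporter line; compounds tested 7-point, 24 h, 37 C, 5% CO2.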
# [8] = qHTS for Activators of Parkin Expression: LOPAC Validation Assay (FLuc Reporter) (AID 720573)
# How it was run: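 FLuc luminescence read-out from a neuronal line expressing a Parkin-promoter-driven coincidence reporter. Cells treated 24 h at 37 C, 5% CO2 with compounds at 7 concentrations; signal increase normalized to DMSO and positive control.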
# [9] = target: Nuclear receptor ROR-gamma (Homo sapiens) (UniProt P51449); test: qHTS assay for small molecule antagonists of the retinoid-related orphan receptor gamma (ROR-gamma) signaling pathway (AID 651802); further: nearly all actives have a fitted effect of over 60% in size; further: potency means the concentration at half of the fitted maximal effect
# Sequence of Nuclear receptor ROR-gamma (Homo sapiens) (P51449 whole entry, looked up): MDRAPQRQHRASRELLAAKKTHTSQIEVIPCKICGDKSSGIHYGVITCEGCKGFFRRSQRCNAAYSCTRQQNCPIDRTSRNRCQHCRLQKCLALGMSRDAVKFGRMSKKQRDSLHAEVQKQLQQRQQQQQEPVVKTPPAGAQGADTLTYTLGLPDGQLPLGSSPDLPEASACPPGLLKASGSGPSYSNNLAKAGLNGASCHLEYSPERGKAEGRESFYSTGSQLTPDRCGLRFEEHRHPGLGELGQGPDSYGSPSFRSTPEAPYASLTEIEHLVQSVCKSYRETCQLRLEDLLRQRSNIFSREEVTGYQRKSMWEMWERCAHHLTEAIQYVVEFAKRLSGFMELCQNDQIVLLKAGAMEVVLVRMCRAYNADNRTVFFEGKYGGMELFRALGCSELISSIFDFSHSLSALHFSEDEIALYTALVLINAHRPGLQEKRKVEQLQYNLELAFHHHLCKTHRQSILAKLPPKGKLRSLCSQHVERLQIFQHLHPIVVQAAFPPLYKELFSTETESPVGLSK
# How it was run: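 Steps: cells dispensed; compound or DMSO transferred by pin tool; doxycycline added to induce the ROR response element-driven luciferase; plates held 16hr at 37C; ONE-Glo added and luminescence measured.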
# [10] = qHTS assay for small molecule antagonists of the retinoid-related orphan receptor gamma (ROR-gamma) signaling pathway - cell viability counter screen (AID 720652; active means well fitted curve in the direction sought with a large enough effect in the repeat runs; an effect the other way counts as inactive or inconclusive;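 further: compound exposure lasted 16 hr before ATP read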; further: potency means the concentration at half of the fitted maximal effect)
# How it was run: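 Steps: seed CHO cells bearing TET-inducible ROR and ROR response element-luciferase; rest 5 hr at 37 C; add compound, then doxycycline; incubate 16 hr; add CellTiter-Glo and read luminescence as ATP-based viability.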
structure (smiles),measurement,setting,value
Oc1cc(Cl)ccc1Oc1ccc(Cl)cc1Cl,max response,[1],13.1%
same,Potency,[2],inactive
same,max response,[3],-9.95%
NC(=Nc1ccccc1)Nc1ccccc1,Potency,[4],11.2 µM (active)
same,max response,[3],3.18%
Cc1cc(SCc2sc(-c3ccc(C(F)(F)F)c(F)c3)nc2C)ccc1OCC(=O)O,activation,[4],14.6%
same,Potency,[1],2 µM (active)
same,Potency,[5],inactive
same,max response,[3],-1.47%
Cn1c(CCCC(=O)O)nc2cc(N(CCCl)CCCl)ccc21,Potency,[5],inactive
Nc1ccncc1,activation,[4],-2.98%
same,max response,[1],0.27%
same,outcome,[6],inactive
same,outcome,[7],inactive
same,outcome,[8],inactive
same,Potency,[2],inactive
Oc1ccccc1-c1ccccc1,activation,[4],0.277% [middle of 4 runs]
same,max response,[1],-2.25% and -0.4% and 12.1%
same,Potency,[9],inactive
same,Potency,[2],inactive
same,Potency,[10],inactive
same,Potency,[3],251 µM (active)
same,max response,[3],-12.4% and -2.58% and -3.94%
C[C@@H]1O[C@@H](O[C@H]2C[C@@H](O)[C@]3(CO)[C@H]4[C@H](O)C[C@]5(C)[C@@H](C6=CC(=O)OC6)CC[C@]5(O)[C@@H]4CC[C@]3(O)C2)[C@H](O)[C@H](O)[C@H]1O,activation,[4],6.71%
same,max response,[1],-0.456%
same,outcome,[6],inactive
same,outcome,[7],inactive
same,outcome,[8],inactive
same,Potency,[2],inactive
COC1(CS(=O)c2ccccc2)CCN(CCc2c[nH]c3ccc(F)cc23)CC1 (configuration not stated),Potency,[5],inactive
CC(C)(C)CC(C)(C)c1ccc(O)cc1,Potency,[1],25.1 µM (active)
same,Potency,[2],inactive
same,max response,[3],-9.38%
c1ccc2c(c1)Nc1ccccc1S2,max response,[1],-1.15% and -1.18%
same,Potency,[9],inactive
same,Potency,[2],inactive
same,Potency,[10],inactive
same,max response,[3],-25.7% and -9.49%
OCCOc1ccccc1,activation,[4],-1.68% and 1.95% and 8.55%
same,max response,[1],-6.3% and -2.04% and 0.179%
same,Potency,[9],inactive
same,Potency,[2],inactive
same,Potency,[10],inactive
same,max response,[3],-0.196% and 2.04% and -9.12%
N[C@@H](Cc1ccc(N(CCCl)CCCl)cc1)C(=O)O,activation,[4],3.17% and 3.79%
same,max response,[1],-0.479% and -0.609%
same,Potency,[9],26.6 µM (active)
same,Potency,[10],21.1 µM (active)
same,max response,[3],-3.2% and -6.56%
Oc1ccc(Cl)cc1Cc1ccccc1,activation,[4],0.74% and 2.47%
same,max response,[1],14% and 4.54%
same,Potency,[2],inactive
same,Potency,[10],inactive
same,max response,[3],1.75% and 7.8%
Clc1ccc(COC(Cn2ccnc2)c2ccc(Cl)cc2Cl)cc1 (configuration not stated),max response,[1],-5.88%
same,Potency,[2],inactive
same,max response,[3],-7.45%
C[C@]12CCC(=O)C(O)=C1CC[C@@H]1[C@@H]2CC[C@]2(C)C(=O)CC[C@@H]12,activation,[4],0.0711%
same,max response,[1],-1.14%
same,Potency,[5],inactive
same,outcome,[6],inactive
same,outcome,[7],inactive
same,outcome,[8],inactive
same,Potency,[2],inactive
same,max response,[3],-0.568%
COc1cc2c(c(OC)c1OC)-c1ccc(OC)c(=O)cc1[C@@H](NC(C)=O)CC2,Potency,[9],335 nM (active) and 119 nM (active)
O=c1[nH]c2ccccc2n1C1CCN(CCCC(c2ccc(F)cc2)c2ccc(F)cc2)CC1,activation,[4],1.32%
same,max response,[1],-0.751%
same,Potency,[2],inactive
same,Potency,[3],50.1 µM (active)
NCC(O)c1ccc(O)cc1 (configuration not stated),activation,[4],-0.493%
same,max response,[1],-2.88%
same,Potency,[9],inactive
same,outcome,[6],inactive
same,outcome,[7],inactive
same,outcome,[8],inactive
same,Potency,[2],inactive
same,Potency,[10],inactive
same,max response,[3],-9.13%
C[C@@H]1[C@@H](C(=O)C[C@H]2O[C@@H]3O[C@]4(C)CC[C@@H]5[C@H](C)CC[C@@H]([C@H]2C)[C@@]35OO4)O[C@@H]2O[C@]3(C)CC[C@H]4[C@H](C)CC[C@@H]1[C@@]24OO3,Potency,[5],inactive
O=c1c(O)c(-c2ccc(O)c(O)c2)oc2cc(O)cc(O)c12,Potency,[5],15.4 µM (active)
Cn1cc(C2=C(c3cn(C4CCN(Cc5ccccn5)CC4)c4ccccc34)C(=O)NC2=O)c2ccccc21,Potency,[5],inactive
CC(C)C(=O)Nc1ccc([N+](=O)[O-])c(C(F)(F)F)c1,Potency,[9],23.7 µM (active)
O=c1oc2ccccc2c(O)c1C(CC(O)c1ccc(-c2ccc(Br)cc2)cc1)c1ccccc1 (configuration not stated),activation,[4],-0.116%
same,max response,[1],-1.05%
same,Potency,[2],inactive
same,max response,[3],-8.71%
